# Screening data as filed in PubChem.
# Hits are enriched below; roughly 1.2% of the tested compounds scored in any of these assays.
# RGS4-Gao reg – modulators of RGS4 binding to Galphao, primary screen, biochemical, multiplexed bead flow cytometry; actives lie on both sides; binding response (% of control), % at 10 µM; 0.33% of 220,000 active; Guanine nucleotide-binding protein G(o) subunit alpha (Homo sapiens), P09471; in the data active = binding response below about 49% or above about 150%; inactive = in between;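 also: fluorescent Galphao activated with aluminum fluoride binding bead-coupled RGS4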
# RGS7-Gao – RGS7-Galphao binding modulators, primary screen, biochemical, multiplexed bead flow cytometry | binding response (% of control), % at 10 µM | 0.35% of 220,000 active | Guanine nucleotide-binding protein G(o) subunit alpha (Homo sapiens), P09471 | actives lie on both sides | AID 1439, 2008; in the data active = binding response below about 49% or above about 150%; inconclusive = no clear call, values can overlap the other calls; inactive = in between;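 also: fluorescent Galphao held in activated GDP-AlF4 state binding bead-coupled RGS7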
# GSH bead fluor – compound fluorescence on glutathione beads, profiling panel, artefact control, biophysical, 488/530 nm, flow cytometry; GSH beads flow cytometry, compound fluorescence 488/530 nm; hits give high values; fluorescence (KMESF) at 10 µM; 0.25% of 190,000 active; in the data active = fluorescence above about 89;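 also: glutathione beads carrying GST-tagged Bcl family fusion proteins plus one bare bead set; values are compound well signal with DMSO vehicle wells as background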
# RGS16-Gao – modulators of RGS16 binding to Galphao, primary screen, biochemical, human proteins, multiplexed bead flow cytometry. Regulator of G-protein signaling 16 (Homo sapiens) + Guanine nucleotide-binding protein …. binding response (% of control), % at 10 µM. AID 1441, 2008. bead-based flow cytometry RGS16-Galphao binding, fluorescence; actives lie on both sides. 0.38% of 220,000 active; call rule not given here;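 also: Galphao activated by GDP with aluminum fluoride before binding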
# Target sequence (O15492 whole entry, looked up): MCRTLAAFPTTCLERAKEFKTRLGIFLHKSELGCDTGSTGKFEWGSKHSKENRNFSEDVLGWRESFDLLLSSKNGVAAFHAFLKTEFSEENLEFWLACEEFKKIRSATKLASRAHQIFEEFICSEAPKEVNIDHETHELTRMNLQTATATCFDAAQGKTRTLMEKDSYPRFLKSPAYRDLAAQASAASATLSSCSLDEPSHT
# Target sequence (P09471 whole entry, looked up): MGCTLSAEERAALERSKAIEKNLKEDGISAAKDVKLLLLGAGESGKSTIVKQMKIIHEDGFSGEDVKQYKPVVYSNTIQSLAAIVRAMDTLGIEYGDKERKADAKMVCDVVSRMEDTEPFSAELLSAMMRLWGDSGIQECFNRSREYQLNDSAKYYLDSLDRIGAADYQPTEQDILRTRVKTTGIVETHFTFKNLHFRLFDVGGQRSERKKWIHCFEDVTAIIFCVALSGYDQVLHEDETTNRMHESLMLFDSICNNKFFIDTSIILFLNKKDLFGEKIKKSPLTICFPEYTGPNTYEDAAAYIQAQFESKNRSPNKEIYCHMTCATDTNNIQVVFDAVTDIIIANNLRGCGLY
# Avidin bead fluor – green autofluorescence of compounds with avidin beads – biophysical, 488/530 nm, flow cytometry, artefact control, profiling panel. AID 1775, 2009. fluorescence (KMESF) at 10 µM. 0.38% of 220,000 active. compound fluorescence 488/530 nm; hits give high values; in the data active = fluorescence above about 47
# RGS8-Gao reg – RGS8-Galphao binding modulators, primary screen, biochemical, multiplexed bead flow cytometry; Guanine nucleotide-binding protein G(o) subunit alpha (Homo sapiens), P09471; actives lie on both sides; response (percent of control binding), % at 10 µM; 0.34% of 220,000 active; in the data active = response below about 60% or above about 140%; inactive = in between;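 also: Galphao activated as the GDP aluminium fluoride complex binding bead-coupled RGS8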
# The depositor's hits bear a star; ? = inconclusive; / = no result shown.
SMILES,RGS4-Gao reg,RGS7-Gao,GSH bead fluor,RGS16-Gao,Avidin bead fluor,RGS8-Gao reg
CN(C)c1nc(N2CCOCC2)nc(N(c2ccccc2)c2ccccc2)n1,101.2,104.0,266*,103.8,8,100.1
O=C(CN1CCN(c2ccccn2)CC1)Nc1ccc(Oc2ccccc2)cc1,103.9,97.9,18,106.6,13,104.1
Cc1nc([N+](=O)[O-])c(Br)n1CC(=O)c1ccc2ccccc2c1,98.3,108.1,38,104.2,50*,100.7
C=CCn1c(SCC(=O)Nc2cccc3ccccc23)nnc1-c1cnccn1,98.8,106.5,14,98.2,51*,101.5
O=C(CCC(=O)NNC(=O)COc1ccccc1)NCc1ccccc1,96.3,95.2,8,101.2,29,99.3
COC(=O)c1ccc(COc2ccc(/C=N/Nc3nc(C)cc(=O)[nH]3)cc2)cc1,109.2,?,/,101.0,18,100.1
Cc1ccc(S(=O)(=O)N2CCCOC2CNC(=O)C(=O)NCc2ccncc2)cc1 (configuration not stated),102.8,105.2,11,104.9,13,104.9
CCOc1ccccc1C(=O)NC(CO)C(=O)O (configuration not stated),104.3,102.1,271*,106.2,6,100.7
COc1ccc(NC(=O)NCCCN2CCN(c3cc(C)ccc3C)CC2)cc1,104.6,99.6,17,100.8,6,102.6
COc1ccc(OC)c(NC(=O)COC(=O)c2ccc(S(=O)(=O)N3CCOCC3)cc2)c1,98.8,98.7,276*,102.1,7,100.0
O=C(c1ccc(F)cc1)N1CCN(c2ncccn2)CC1,99.7,114.3,13,99.9,73*,98.8
CCCc1cc(=O)[nH]c(SCC(=O)Nc2ccc(OC(F)F)cc2)n1,102.9,103.2,260*,103.0,7,103.1
O=C(CN1CCOCC1)NCc1ccccc1,101.9,134.9,31,98.2,62*,99.3
CCN1CCN(S(=O)(=O)c2cc(C(=O)O)ccc2Cl)CC1,123.6,?,/,100.9,58*,97.9
CC(C)C(=O)Nc1ccc(C(=O)NNC(=S)NC(=O)c2ccco2)cc1,96.6,?,/,96.2,/,103.9
Cc1nn(CCCC(=O)Nc2c(F)cc(F)cc2Br)c(C)c1[N+](=O)[O-],99.4,97.3,16,97.2,11,100.5
O=C(Nc1cc(Cl)ccn1)C1(c2ccccc2)CC1(Cl)Cl (configuration not stated),101.8,?,/,102.3,11,100.9
COc1ccc(-n2nc(C(=O)NCC(=O)N3CCN(c4ccccn4)CC3)c3ccccc3c2=O)cc1Cl,100.3,101.8,12,100.2,7,104.1
O=C(c1cccs1)N1CCN(CCCc2ccccc2)CC1,100.8,100.5,263*,107.9,7,100.7
Clc1ccc(/C(Cc2nc3ccccc3[nH]2)=N\Nc2ccccc2)cc1,97.9,98.9,20,105.6,6,101.1
COCCNc1nc(-c2cc(C)c(C)cc2C)cs1,99.0,100.8,11,101.2,10,100.0
COc1ccc(Br)cc1CNCCSc1nnnn1C,102.0,97.1,253*,98.0,8,99.3
COC(=O)c1ccccc1NC(=O)CSc1nc(O)cc(=O)n1C1CCCC1,102.8,106.9,22,99.7,54*,102.0
Cn1c2ccccc2c2c(C(=O)N3CCN(C(=O)c4ccco4)CC3)cn(C3CCCCC3)c(=O)c21,64.5,71.1,149*,61.7,11,92.8
COc1ccccc1C(=O)Nc1nnc(SCC(=O)Nc2ccc3c(c2)oc2ccccc23)s1,100.0,102.3,811*,110.5,14,102.5
SMILES,RGS4-Gao reg,RGS7-Gao,GSH bead fluor,RGS16-Gao,Avidin bead fluor,RGS8-Gao reg
CCN1CCN(C(=O)CCNC(=O)Cn2ccc3ccccc3c2=O)CC1,108.7,96.5,9,103.7,13,99.2
CC(=O)NC12CC3CC(C1)CC(C(=O)OCC(=O)Nc1ncc(Cl)c(C)c1Cl)(C3)C2,98.1,102.4,262*,96.3,8,100.2
CCOC(=O)C(=O)Nc1ncc(Cl)s1,106.4,?,/,102.9,8,101.0
CCC1(C)NC(=O)N(CC(=O)Nc2sc3c(c2C(N)=O)CCC3)C1=O (configuration not stated),82.8,77.2,222*,1.2,3,86.1
COc1ccc2ccccc2c1CN1CCCC(CO)C1 (configuration not stated),101.0,112.8,18,101.9,57*,99.7
O=C(Nc1ccc2c(c1)OCCO2)C1CCCN1S(=O)(=O)c1ccc(Cl)cc1 (configuration not stated),98.6,101.5,261*,100.8,7,101.0
Cc1ccc(C(=O)C(OC(=O)CCC(=O)Nc2cccc(C)c2)c2ccccc2)cc1 (configuration not stated),96.4,98.4,20,99.3,34,98.5
O=[N+]([O-])c1ccc(C2=NN(CCO)C(=Nc3ccc(OC(F)(F)F)cc3)SC2)cc1,101.0,?,/,99.6,5,96.7
Cc1nnc(NC(=O)CSc2nnc(C)n2Cc2ccccc2)s1,105.1,101.7,14,84.4,3,96.1
O=C(O)CSc1nnc(-c2cccc(S(=O)(=O)N3CCOCC3)c2)n1-c1cccc(Cl)c1,111.6,?,/,103.1,28,103.1
Cc1ccc(NC(=O)CS(=O)CC(=O)NC(C)CCc2ccco2)cc1Cl (configuration not stated),97.3,115.6,26,97.8,72*,96.6
CC(C)(C)c1ccc(C(=O)CC(=O)c2cc(Cl)ccc2O)cc1,106.5,103.0,245*,110.0,8,100.8
CC(=O)c1sc2nc(-c3cccs3)cc(C(F)(F)F)c2c1N,95.2,100.3,28,94.6,25,98.3
O=C(NCc1ccccn1)c1nc(-c2ccc(C(F)(F)F)cc2)no1,99.0,97.0,21,104.1,9,100.6
CNc1nnc(Sc2ncccc2[N+](=O)[O-])s1,110.8,?,/,108.1,5,105.9
Cc1c(NS(C)(=O)=O)c(=O)n(-c2ccccc2)n1C,108.3,100.6,252*,99.1,5,111.8
C=CCn1c(-c2ccc(C)cc2)nc2ccccc21,103.1,113.7,31,104.8,47*,101.0
